Experimental data reported in PubChem BioAssay (Tox21).
Results filed as inconclusive are left out. Entries that show only a call come without a potency. Values without a mark were called inactive. Activity calls are given as the source filed them. Unless noted, calls come from the whole dose curve; as a rule, active = well fitted curve in the direction sought with a large enough effect in the repeat runs; inconclusive = weak or mixed curves; inactive = no such curve, though single readings can be large; an effect the other way counts as inactive or inconclusive.

Experiments:
[1] = qHTS assay to identify small molecule antagonists of the retinoid acid receptor (RAR) signaling pathway - cell viability counter screen (AID 1159551); note: nearly all actives have a fitted effect of over 35% in size
In short: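 In this counter screen, the RARE-luciferase line C3RL4 was exposed for 6 h at 37 C and 5% CO2 to compounds with retinol at 1 uM final. Cellular ATP, read by luminescence, served as the viability measure.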

[2] = qHTS assay to identify small molecule antagonists of the retinoic acid receptor (RAR) signaling pathway (AID 1159552; note: nearly all actives have a fitted effect of over 50% in size; note: potency is the fitted concentration of half-maximal effect)
In short: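 Cells of the C3RL4 line were seeded, incubated overnight, then dosed with compounds in DMSO followed immediately by retinol (1 uM final). Six hours later luciferase detection reagent went in; signal was measured after 30 min at RT.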

[3] = qHTS assay to identify small molecule agonists of the retinoic acid receptor (RAR) signaling pathway (AID 1159553); note: potency is the fitted concentration of half-maximal effect
In short: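 In this cell-based screen, 1,000 C3RL4 cells per well were cultured overnight, dosed with test chemicals in DMSO for 6 hr, and assessed for RARE luciferase luminescence.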

[4] = qHTS assay to identify small molecule antagonists of the estrogen related receptor (ERR) signaling pathway - cell viability counter screen (AID 1224818); note: series mostly up to about 46 µM
In short: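 Viability of ERR cells, CellTiter-Fluor fluorescence; 17.5 h compound exposure at 37 C, DMSO vehicle; 30 min reagent incubation at 37 C/5% CO2.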

[5] = qHTS assay to identify small molecule antagonists of the estrogen related receptor (ERR) signaling pathway (AID 1224819;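 note: luminescence from an ERR-driven luciferase reporter measured with One-Glo reagent; series mostly up to about 46 µM; nearly all actives have a fitted effect of over 50% in size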)
In short: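 Seed ERR cells 2,000/well; rest 6 h at 37 C/5% CO2; pin compounds in DMSO; incubate 18 h at 37 C; add One-Glo; wait 30 min at room temperature; measure luminescence.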

[6] = qHTS assay to identify small molecule agonists of the estrogen related receptor (ERR) signaling pathway (AID 1224820)
In short: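 Luminescence readout (One-Glo, 30 min RT) from NTP-supplied ERR cell line exposed to compounds for 18 h at 37 C. Cells seeded 2,000 per well and pre-incubated 6 h before pin-tool compound transfer.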

[7] = tested on: estrogen-related receptor alpha (ERRalpha) with PGC-1alpha coactivator, human; assay: qHTS assay to identify small molecule antagonists of the estrogen related receptor signaling pathway with the pleiotropic PPARgamma coactivator (PGC) (AID 1224821; calls by dose curve;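 note: series mostly up to about 46 µM; lower luminescence signal means antagonism of PGC/ERR signalling; nearly all actives have a fitted effect of over 50% in size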)
In short: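 PGC/ERR reporter cells; 6 h pre-incubation 37 C/5% CO2; pin-tool compound in DMSO, 18 h 37 C; One-Glo added, 30 min RT; luminescence read. qHTS antagonist mode.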

[8] = qHTS assay to identify small molecule agonists of the estrogen related receptor signaling pathway with the pleiotropic PPARgamma coactivator (PGC) (AID 1224823)
In short: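 Luminescence readout (One-Glo, 30 min RT) from PGC/ERR cell line treated 18 h at 37 C with pin-tool-delivered DMSO compound solutions; cells plated 6 h before dosing. Quantitative HTS format.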

[9] = qHTS assay to identify small molecule agonists of the RXR signaling pathway - cell viability counter screen (AID 1159529); note: nearly all actives have a fitted effect of over 50% in size; note: potency is the fitted concentration of half-maximal effect;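 for activity change, negative = cytotoxicity: HEK 293T cells carrying an RXR-alpha UAS beta-lactamase reporter; series mostly up to about 77 µM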
In short: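 HEK 293T RXRa-bla cells, 2% CS-FBS; 5 h settle; cpd 16 h 37 C, 5% CO2; CellTiter-Glo 30 min RT, luminescence. Tetraoctyl ammonium bromide as positive control.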

Question: With `COc1ccc2nc(NC(=O)Nc3ccccc3)sc2c1` as the molecule, how does the outcome [1] read?
Answer: inactive

Question: With `CN1CCN(C2=Nc3ccccc3Oc3ccc(Cl)cc32)CC1` as the molecule, how does the outcome [1] read?
Answer: inactive

Question: And the Potency [2]?
Answer: inactive

Question: What about the Potency [3] of the same molecule?
Answer: inactive

Question: What about the outcome [4] of the same molecule?
Answer: inactive

Question: And the outcome [5]?
Answer: inactive

Question: And the outcome [6]?
Answer: inactive

Question: And the outcome [7]?
Answer: inactive

Question: What about the outcome [8] of the same molecule?
Answer: inactive

Question: With `CC(C)O` as the molecule, how does the outcome [1] read?
Answer: inactive

Question: For `CC1(C)O[C@@H]2C[C@H]3[C@@H]4CCC5=CC(=O)CC[C@]5(C)[C@@]4(F)[C@@H](O)C[C@]3(C)[C@]2(C(=O)CCl)O1`, which outcome [1] is on record?
Answer: inactive

Question: And the Potency [3]?
Answer: inactive

Question: With `Cc1nc(N)nc(N)c1-c1ccc(Cl)c(Cl)c1` as the molecule, how does the outcome [1] read?
Answer: inactive

Question: And the Potency [2]?
Answer: inactive

Question: And the Potency [3]?
Answer: inactive

Question: With `CCC(=O)c1ccc2c(c1)N(CCCN(C)C)c1ccccc1S2` as the molecule, how does the outcome [1] read?
Answer: inactive

Question: And the Potency [3]?
Answer: inactive

Question: Which outcome [1] does the source give for `CCCCCCCCCCCCCCCCOP(=O)([O-])OCC[N+](C)(C)C` here?
Answer: inactive

Question: What about the Potency [2] of the same molecule?
Answer: inactive

Question: What about the Potency [3] of the same molecule?
Answer: inactive

Question: Which results are given for `CCCCc1ccc2nc(NC(=O)OC)[nH]c2c1`?
Answer: outcome [1]: inactive; Potency [2]: inactive; Potency [3]: 8.41 µM (active)

Question: With `COc1cc2c(cc1N)oc1ccccc12` as the molecule, how does the outcome [1] read?
Answer: inactive

Question: What about the Potency [2] of the same molecule?
Answer: inactive

Question: And the Potency [3]?
Answer: 12.5 µM (active)

Question: What does the source list for `CC(C)NC[C@@H](O)COc1cccc2ccccc12`?
Answer: outcome [1]: inactive; Potency [2]: inactive; Potency [3]: inactive

Question: For `C=CC(C)(O)CC/C=C(\C)CCC=C(C)C` (stereo not drawn), which outcome [1] is on record?
Answer: inactive

Question: Which Potency [9] does the source give for `CCOC(=O)CS` here?
Answer: inactive

Question: And the outcome [1]?
Answer: inactive

Question: What about the Potency [2] of the same molecule?
Answer: 28.1 µM (active)

Question: And the Potency [3]?
Answer: inactive

Question: With `CC(C)(C)c1ccc(OC(=O)c2ccccc2O)cc1` as the molecule, how does the outcome [1] read?
Answer: inactive

Question: And the Potency [3]?
Answer: 1.09 µM (active)

Question: Which results are given for `CCNCCO`?
Answer: Potency [9]: inactive; outcome [1]: inactive; Potency [3]: inactive

Question: Which outcome [1] does the source give for `ClC(Cl)Cl` here?
Answer: inactive

Question: With `CCOc1ccccc1N` as the molecule, how does the outcome [1] read?
Answer: inactive

Question: And the Potency [3]?
Answer: inactive

Question: For `CCC(=O)O[C@]1(C(=O)SCF)[C@H](C)C[C@H]2[C@@H]3C[C@H](F)C4=CC(=O)C=C[C@]4(C)[C@@]3(F)[C@@H](O)C[C@@]21C`, which outcome [1] is on record?
Answer: inactive

Question: And the Potency [3]?
Answer: inactive

Question: With `CN(C)C(=O)NC1(c2ccccc2)CCN(CCC[C@]2(c3ccc(Cl)c(Cl)c3)CCCN(C(=O)c3ccccc3)C2)CC1` as the molecule, how does the activity change, negative = cytotoxicity [1] read?
Answer: -1.37% [at 19 µM]

Question: What does the source list for `CCc1cc2cc(OC)c(OC)cc2c(Cc2ccccc2)n1`?
Answer: Potency [9]: inactive; Potency [3]: inactive

Question: Which results are given for `Cc1ccccc1C(=O)Nc1ccc(C(=O)N2CCCC(O)c3cc(Cl)ccc32)c(C)c1` (stereo not drawn)?
Answer: Potency [9]: inactive; outcome [1]: inactive; Potency [3]: inactive

Question: For `Cc1ccc(C=O)s1`, which outcome [1] is on record?
Answer: inactive

Question: What about the Potency [2] of the same molecule?
Answer: inactive

Question: With `CCCCOc1cc(C(=O)NCCN(CC)CC)c2ccccc2n1` as the molecule, how does the outcome [1] read?
Answer: inactive

Question: And the Potency [3]?
Answer: inactive

Question: For `Cc1c(N)cccc1N`, which outcome [1] is on record?
Answer: inactive

Question: Which results are given for `CCOC(=O)COc1ccc2c(c1)CC(NCC(O)c1cccc(Cl)c1)CC2` (stereo not drawn)?
Answer: outcome [1]: inactive; Potency [2]: inactive; Potency [3]: inactive

Question: For `CCCCCCCCCC#N`, which outcome [1] is on record?
Answer: inactive

Question: For `CCCCCCOc1ccc(N)cc1`, which outcome [1] is on record?
Answer: inactive

Question: What about the Potency [2] of the same molecule?
Answer: inactive

Question: And the Potency [3]?
Answer: 10.9 µM (active)

Question: Which Potency [9] does the source give for `Nc1ccc2ccccc2c1S(=O)(=O)O` here?
Answer: inactive

Question: And the outcome [1]?
Answer: inactive

Question: And the Potency [3]?
Answer: 24.8 µM (active)

Question: With `C=CC1CO1` (stereo not drawn) as the molecule, how does the Potency [9] read?
Answer: inactive

Question: What about the outcome [1] of the same molecule?
Answer: inactive

Question: And the Potency [3]?
Answer: inactive

Question: With `Cc1nc(-c2ccccn2)ncc1C(=O)Nn1cc(C)c2cc(F)ccc21` as the molecule, how does the outcome [1] read?
Answer: inactive

Question: And the Potency [2]?
Answer: inactive

Question: Which results are given for `CCCCCCCCCCCCOCCOS(=O)(=O)O`?
Answer: Potency [9]: 19.5 µM (active); outcome [1]: inactive; Potency [2]: inactive; Potency [3]: inactive

Question: What does the source list for `CC1=C(CC(=O)O)c2cc(F)ccc2/C1=C\c1ccc(S(C)(=O)=O)cc1`?
Answer: Potency [9]: inactive; outcome [1]: inactive; Potency [2]: inactive; Potency [3]: inactive; outcome [4]: inactive; outcome [5]: inactive; outcome [6]: inactive; outcome [7]: inactive; outcome [8]: inactive

Question: Which results are given for `CN(CCCN1c2ccccc2CCc2ccccc21)CC(=O)c1ccc(Cl)cc1`?
Answer: outcome [1]: inactive; Potency [2]: inactive

Question: Which outcome [1] does the source give for `CC(C)C1=CC2=CC[C@@H]3[C@](C)(CCC[C@@]3(C)C(=O)O)[C@H]2CC1` here?
Answer: inactive

Question: And the Potency [2]?
Answer: inactive

Question: What about the Potency [3] of the same molecule?
Answer: inactive
